Measurements: ChEMBL document CHEMBL1157539, “Thousands of chemical starting points for antimalarial lead identification” (Nature, 2010)

Columns and labels:
Format in all cases: functional
[1] = tested on: Plasmodium falciparum; assay: GSK_TCMDC: Inhibition of Plasmodium falciparum 3D7 in whole red blood cells, using parasite LDH activity as an index of growth. Test compounds present at 2uM
[2] = tested on: Plasmodium falciparum; assay: GSK_TCMDC: Inhibition of Plasmodium falciparum Dd2 in whole red blood cells, using parasite LDH activity as an index of growth. Test compounds present at 2uM
[3] = tested on: HepG2; assay: GSK_TCMDC: Percent inhibition of human HepG2 cell line. Test compounds present at 10uM.

CCNc1cc(C)nc(Nc2ccc(NC(=O)c3c(F)cccc3Cl)cc2)n1
Inhibition [1]: 100% | Inhibition [2]: 89% | Inhibition [3]: 49%

O=C(/C=C/c1ccc(Cl)c(Cl)c1)NCCCCCN1CCC(NC(=O)Nc2ccccc2Cl)CC1
Inhibition [1]: 100% | Inhibition [2]: 23% | Inhibition [3]: 56%

CCc1nc(N)nc(N)c1CCCOc1ccccc1Cl.Cl
Inhibition [1]: 92% | Inhibition [2]: 13% | Inhibition [3]: 61%

O=C(Nc1ccc(Cl)cc1)Nc1ccc(OCC(O)CN2CCCCC2)cc1 (configuration not stated)
Inhibition [1]: 83% | Inhibition [2]: 13% | Inhibition [3]: 18%

Cc1cc(Cl)ccc1NC(=O)NCCCCCN1CCC(c2c[nH]c3ccccc23)CC1
Inhibition [1]: 91% | Inhibition [2]: 8% | Inhibition [3]: 59%

Br.CC1(C)NC(N)=NC(=N)N1OCCCc1cc(Cl)c(Cl)cc1Cl
Inhibition [1]: 95% | Inhibition [2]: 96% | Inhibition [3]: 55%

O=C(NCC1CCC(C(=O)O)CC1)c1ccc(/C=C/C(=O)N2CCc3ccccc3C2c2ccc3c(c2)OCO3)cc1 (configuration not stated)
Inhibition [1]: 91% | Inhibition [2]: 17% | Inhibition [3]: 66%

Cc1ccc(F)cc1S(=O)(=O)NCC(C)c1ccc(NC(=O)Nc2cccc(F)c2)cc1 (configuration not stated)
Inhibition [1]: 95% | Inhibition [2]: 5% | Inhibition [3]: 20%

CCc1c(C)c2ccc3c(c2oc1=O)CN(CCc1ccc(F)cc1)CO3
Inhibition [1]: 94% | Inhibition [2]: 85% | Inhibition [3]: 0%

O=C(O)c1ccc(NC(=O)C2CC(=O)N(Cc3ccc(Cl)cc3)C(=Nc3ccc(Cl)cc3)S2)cc1 (configuration not stated)
Inhibition [1]: 99% | Inhibition [2]: 95% | Inhibition [3]: 0%

Cc1ccc(O)cc1Nc1ccnc2cc(-c3csc(CN(C)CCN(C)C)n3)ccc12
Inhibition [1]: 100% | Inhibition [2]: 80% | Inhibition [3]: 3%

COc1c(C2CCN(CCCCNC(=O)c3ccc(NC(=O)c4ccc(C#N)cc4)cc3)CC2)ccc2c1CCCC2
Inhibition [1]: 97% | Inhibition [2]: 100% | Inhibition [3]: 81%

COC(=O)c1c(C#N)c(OC)cc(O)c1CSC[C@@H](CN1CCCCC1)Nc1nc(-c2ccc([N+](=O)[O-])cc2)cs1
Inhibition [1]: 100% | Inhibition [2]: 77% | Inhibition [3]: 8%

Cc1nc2ccc(F)cc2n1C1CCN(C(=O)Cc2ccc(F)c(F)c2)CC1
Inhibition [1]: 100% | Inhibition [2]: 99% | Inhibition [3]: 2%

CCN(CCCN1CCCCC1)c1cc(C)nc(Nc2cc(C)ccc2C)n1.O=C(O)C(F)(F)F
Inhibition [1]: 93% | Inhibition [2]: 42% | Inhibition [3]: 34%

Cc1cc(N/N=C/c2ccc([N+](=O)[O-])cc2)c2ccc(F)cc2n1
Inhibition [1]: 100% | Inhibition [2]: 22% | Inhibition [3]: 0%

Br.CCCC1N=C(N)N=C(N)N1c1ccc(CC)cc1 (configuration not stated)
Inhibition [1]: 94% | Inhibition [2]: 4% | Inhibition [3]: 11%

O=C(O)C(F)(F)F.c1cc(CN2CCCCC2)cc(-c2csc(-c3nc4ccccc4[nH]3)c2)c1
Inhibition [1]: 90% | Inhibition [2]: 16% | Inhibition [3]: 26%

O=C(Nc1ccc(-c2cccc(CN3CCC(O)CC3)c2)cc1)c1cccc(Cl)c1.O=C(O)C(F)(F)F
Inhibition [1]: 94% | Inhibition [2]: 14% | Inhibition [3]: 50%

COc1ccc(CCNCCCCCCNCCc2ccccc2Cl)cc1OC.Cl
Inhibition [1]: 96% | Inhibition [2]: 3% | Inhibition [3]: 13%

CCC1CN2CCc3c([nH]c4ccccc34)C2CC1CC1NCCc2cc(OC)c(OC)cc21.Cl (configuration not stated)
Inhibition [1]: 100% | Inhibition [2]: 83% | Inhibition [3]: 26%

CN(C)CCn1cc(C(=O)c2cc(Cl)ccc2O)cc1-c1nc2ccccc2c(=O)[nH]1
Inhibition [1]: 99% | Inhibition [2]: 87% | Inhibition [3]: 16%

COc1ccc(-c2nonc2NC(=O)c2ccc(C(C)(C)C)cc2)cc1OC
Inhibition [1]: 99% | Inhibition [2]: 73% | Inhibition [3]: 0%

COc1ccccc1CCNc1nc(C)cc(N[C@@H](Cc2ccccc2)C(=O)NCc2cccs2)n1.O=C(O)C(F)(F)F
Inhibition [1]: 100% | Inhibition [2]: 73% | Inhibition [3]: 18%

COc1cccc2c(NCc3ccccc3)nc(NCCCN3CCCCC3C)nc12 (configuration not stated)
Inhibition [1]: 90% | Inhibition [2]: 2% | Inhibition [3]: 20%

Cn1cncc1CCCN(Cc1ccc(-c2ccc(C(F)(F)F)cc2)cc1)C(=O)Cn1c(CCc2cccc(F)c2F)cc(=O)c2cccnc21
Inhibition [1]: 85% | Inhibition [2]: 59% | Inhibition [3]: 17%

COc1ccc2nccc([C@@H](O)CN3CCC(NC(=O)c4nc(Cl)c(Cl)c(N)c4Cl)CC3)c2c1.CS(=O)(=O)O
Inhibition [1]: 87% | Inhibition [2]: 17% | Inhibition [3]: 16%

CC1N=C(N)N=C(N)N1OCc1cccc2ccccc12 (configuration not stated)
Inhibition [1]: 93% | Inhibition [2]: 4% | Inhibition [3]: 66%

Cc1noc(C)c1CN1CCCN(c2ccc3c(c2)CCN(Cc2ccc(-c4ncc[nH]4)cc2)CC3)CC1
Inhibition [1]: 98% | Inhibition [2]: 39% | Inhibition [3]: 1%
